Screens deposited in PubChem by several laboratories.
Hits are enriched below; roughly 4.2% of the tested compounds scored in any of these assays.
AHR act: activators of human aryl hydrocarbon receptor | P35869 | AHR-responsive luciferase reporter cells, luminescence | activation, % at 5 µM | actives 2.5% (n = 320,000) | AID 2796; in the data active means activation above about 47%;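 further: 0% = vehicle wells and 100% = reference agonist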
Target sequence (P35869 whole entry, looked up): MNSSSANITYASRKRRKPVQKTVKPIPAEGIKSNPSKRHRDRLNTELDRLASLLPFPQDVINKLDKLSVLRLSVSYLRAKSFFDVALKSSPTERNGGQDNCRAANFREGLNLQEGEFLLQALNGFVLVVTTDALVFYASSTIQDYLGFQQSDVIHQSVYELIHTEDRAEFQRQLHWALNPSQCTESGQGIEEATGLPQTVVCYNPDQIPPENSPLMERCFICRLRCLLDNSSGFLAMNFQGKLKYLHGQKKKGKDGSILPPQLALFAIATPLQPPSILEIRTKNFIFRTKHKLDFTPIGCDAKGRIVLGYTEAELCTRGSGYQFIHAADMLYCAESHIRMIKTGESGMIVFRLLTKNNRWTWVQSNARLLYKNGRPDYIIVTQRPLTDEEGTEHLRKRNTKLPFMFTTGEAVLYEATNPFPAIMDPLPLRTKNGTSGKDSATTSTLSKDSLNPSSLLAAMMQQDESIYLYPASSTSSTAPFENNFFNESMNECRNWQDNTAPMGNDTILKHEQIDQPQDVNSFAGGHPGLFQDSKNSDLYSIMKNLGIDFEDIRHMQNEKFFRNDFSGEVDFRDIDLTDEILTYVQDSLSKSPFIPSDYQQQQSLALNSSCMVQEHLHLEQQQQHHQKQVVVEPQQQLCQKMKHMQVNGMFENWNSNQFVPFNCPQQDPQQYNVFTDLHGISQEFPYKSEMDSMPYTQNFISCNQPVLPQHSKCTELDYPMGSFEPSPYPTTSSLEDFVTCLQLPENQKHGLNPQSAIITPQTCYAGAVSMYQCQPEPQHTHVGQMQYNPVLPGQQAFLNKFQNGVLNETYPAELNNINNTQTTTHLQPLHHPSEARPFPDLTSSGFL
MITF TRPM1 HTS: MITF TRPM1 promoter activation in melanoma cells | SK-MEL-5 TRPM1-promoter luciferase, 24 h; % of positive control, neutral wells = 0 | activation, % at 12.5 µM | actives 0.75% (n = 300,000);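 active means mean activation of at least 80% with every replicate also reaching 80%; inconclusive means mean reaches 80% but some replicate falls short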;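 further: 0% = neutral control wells and 100% = parthenolide positive control wells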
GAA850 FXN act: increases GAA850 frataxin promoter reporter activity; HEK293 lucGAA850 FXN promoter luciferase reporter, 24 h; percent of 10 µM SAHA response; activation, % at 6 µM; actives 0.56% (n = 360,000); AID 540364;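 active means activation above the average of all compounds screened plus 3 SD, cutoff fixed separately per campaign, cut at about 7.5% in these data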;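 further: 0% = DMSO wells and 100% = 10 µM SAHA wells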
esBAF inh: blocks esBAF chromatin remodeling in mouse ES cells. Bmi1-luciferase knock-in reporter, 24 h; 100% = twice the neutral-well signal. AID 602393. reporter increase, % at 12.5 µM. actives 2% (n = 350,000); in the data active means activation above about 40%; inconclusive means no clear call, values can overlap the other calls;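 further: 0% = median of the plate's neutral control wells and 100% = double that signal; a rise in the Bmi1 reporter signal indicates esBAF inhibition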
Wnt bcat act: activates Wnt/beta-catenin signaling in a reporter cell assay. activation, % at 9.35 µM. activator, plate reader. actives 1.2% (n = 300,000); in the data active means activation above about 30%, passing the limit was not always enough; inconclusive means no clear call, values can overlap the other calls;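 further: 0% = neutral control wells and 100% = positive control wells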
* marks the source's active call; other numbers are inactive results; ? = inconclusive; / = no result given.

SMILES | AHR act | MITF TRPM1 HTS | GAA850 FXN act | esBAF inh | Wnt bcat act
COCc1cn(CC[C@@H]2CC[C@H](NC(=O)c3ccc(F)cc3)[C@H](CO)O2)nn1 | / | / | / | -1.9 | /
C[C@@H]1CN([C@H](C)CO)C(=O)c2cc(NC(=O)NC3CCCCC3)ccc2O[C@@H]1CN(C)S(=O)(=O)c1ccc(F)cc1 | / | / | / | -1.4 | /
COc1cc2sc(-c3ccc(S(C)(=O)=O)cc3)c(C(=O)NCc3ccc(C)o3)c2cc1OC | 3.2 | 16.7 | -0.5 | 4.9 | -1.3
COc1ccc(-c2nnc(NC(=O)c3ccco3)s2)cc1 | 6.9 | 32.1 | 0.7 | 16.3 | 12.5
C[C@H](CO)N1C[C@H](C)[C@H](CN(C)C(=O)Nc2ccc3c(c2)OCO3)Oc2ccc(NS(C)(=O)=O)cc2C1=O | / | / | / | 4.6 | /
COc1ccc(-c2cn3cc(C(=O)NN)ccc3n2)cc1 | 55.2* | 40.2 | 1.6 | / | 11.6
Cc1oc(-c2ccccc2F)nc1CS(=O)CC(=O)NCc1ccc2c(c1)OCO2 (stereo not given) | 50.0* | / | -3.9 | -8.8 | 42.8*
CN1CCc2c(sc3nc(SCC(=O)NCc4ccco4)n(-c4ccccc4)c(=O)c23)C1 | 3.9 | 49.7 | 1.0 | 70.3* | 16.4
CCCc1nn(-c2ccccc2)c2c1C(c1cccs1)C(C#N)=C(N)O2 (stereo not given) | -0.1 | 0.2 | 0.6 | / | -0.7
COCC#Cc1cnc2c(c1)C(=O)N([C@@H](C)CO)C[C@H](C)[C@@H](CN(C)C(=O)c1ccc(F)cc1)O2 | / | / | / | -2.7 | /
C[C@H]1CN([C@@H](C)CO)C(=O)c2cc(NC(=O)Nc3ccc(C(F)(F)F)cc3)ccc2O[C@@H]1CN(C)S(C)(=O)=O | / | / | / | 1.1 | /
O=C1c2ccccc2NC(c2ccco2)N1/N=C/c1ccco1 (stereo not given) | 5.5 | 28.2 | 6.3 | 27.5 | 1.4
C[C@@H]1CN([C@H](C)CO)C(=O)c2cccc(NC(=O)Nc3ccc4c(c3)OCO4)c2O[C@H]1CN(C)S(=O)(=O)c1ccc(F)cc1 | / | / | / | 14.9 | /
Cc1ccc(Cc2cnc(N3C(=N)SC(c4ccccc4)C3=O)s2)cc1 (stereo not given) | 3.7 | 6.3 | 2.8 | 53.1* | 2.4
C=CCc1c(C)nc2ccc(C(=O)OCC)cc2c1Cl | 2.5 | 43.7 | 2.9 | 53.1* | 1.7
O=C(Cc1ccccc1F)Nc1ccc2c(c1)CCC2 | 12.6 | 129.0* | 3.2 | 71.7* | 16.5
CO[C@@H]1CN(C)C(=O)c2cc(NC(=O)c3ccccc3F)ccc2OC[C@H](C)N(C(C)=O)C[C@H]1C | / | / | / | -2.8 | /
CC(C)n1c(O)c(/C=C2\C=Nc3ccccc32)sc1=Nc1ccccc1 | -9.7 | 11.3 | 3.4 | -5.3 | /
Cc1noc(C)c1NC(=O)N(C)C[C@H]1Oc2c(NC(=O)Nc3ccc4c(c3)OCO4)cccc2C(=O)N([C@@H](C)CO)C[C@@H]1C | / | / | / | 3.7 | /
Cc1noc(C)c1NC(=O)Nc1ccc2c(c1)C(=O)N([C@@H](C)CO)C[C@H](C)[C@H](CN(C)S(=O)(=O)c1ccccc1)O2 | / | / | / | -3.7 | /
C[C@@H]1CN([C@@H](C)CO)C(=O)c2cccc(NC(=O)Nc3ccc4c(c3)OCO4)c2O[C@H]1CN(C)Cc1ccc(C(F)(F)F)cc1 | / | / | / | 26.0 | /
COc1ccc(Cl)cc1NC(=O)c1noc(C)c1[N+](=O)[O-] | 54.9* | -14.3 | 4.4 | -11.4 | /
O=C(NCCc1ccccc1)c1nc2nc(-c3cccs3)cc(C(F)(F)F)n2n1 | 77.3* | / | 4.4 | 23.6 | /
Cc1ccc2cc3c(nc2c1)N(c1ccccc1)CC3 | 66.5* | -15.4 | 4.0 | -0.1 | 1.8
Oc1ccc(C=NNC(=S)Nc2ccc(F)cc2)c(O)c1 | / | 17.0 | -0.8 | ? | 37.3*
SMILES | AHR act | MITF TRPM1 HTS | GAA850 FXN act | esBAF inh | Wnt bcat act
CC(C)NC(=O)N[C@@H]1C=C[C@@H](CC(=O)NCCCN(C)C)O[C@H]1CO | / | / | / | -0.6 | /
COc1ccc(/C=C/C(=O)NC(=S)N2CCN(c3ccccc3OC)CC2)cc1 | 3.2 | / | 7.1 | 77.0* | 22.4
Cc1cc(C)n(-c2nc3ccccc3c(=O)n2OCC(=O)OCc2ccccc2)n1 | / | -14.5 | 0.0 | 48.4* | 1.6
O=C1C=C(c2cccc(OCc3ccccc3)c2)C[C@@H](c2ccc3c(c2)OCO3)C1 | 31.5 | -1.4 | -1.6 | -4.1 | 2.5
CC(C)NC(=O)N(C)C[C@H]1OCCCC[C@@H](C)Oc2ccc(NC(=O)NC3CCCCC3)cc2C(=O)N([C@H](C)CO)C[C@@H]1C | / | / | / | 3.1 | /
CCc1nc(Nc2ccc3c(c2)OCCO3)c2oc3ccccc3c2n1 | 63.2* | 4.9 | -1.7 | -0.3 | 3.5
COc1ccc(OC)c2sc(NC(=O)CCSc3ccccc3)nc12 | 58.9* | 8.9 | -1.0 | 4.6 | -3.0
O=C(Nc1ccc(Br)c(C(F)(F)F)c1)c1ccccc1 | 50.6* | 29.8 | 3.9 | / | -0.2
Cc1ccc(C(=O)NNC(=O)Cn2nnc3ccccc32)cc1 | -0.8 | 20.5 | -0.8 | 9.2 | 3.8
O=C(Nc1ccc(F)c(F)c1)c1ccccc1 | 4.6 | 46.9 | 3.4 | 41.7* | 21.4
Cc1ccc(SCc2nn(C)c(Cl)c2C=O)cc1 | -2.4 | 54.0 | 4.3 | 42.4* | 5.7
O=C(c1ccccc1)N1C[C@@H]2[C@H](c3ccccc31)[C@H](CO)N2C(=O)c1ccccn1 | / | / | / | 2.3 | /
O=C(Cc1cccnc1)N[C@H]1CC[C@H](CCn2cc(Cc3ccccc3)nn2)O[C@H]1CO | / | / | / | 4.2 | /
Cc1[nH]c2ccccc2c1C(=O)COc1ccccc1F | 63.3* | 39.0 | 3.7 | / | 15.4
CCN(C[C@H]1N[C@@](C)(C(=O)OC)[C@H]2C(=O)N(C)C(=O)[C@@H]12)C(=O)Nc1ccccc1 | 0.6 | 3.6 | -0.5 | 1.3 | -0.2
COc1cccc(S(=O)(=O)Nc2ccc3c(c2)[C@H]2C[C@@H](CC(=O)N(C)C)O[C@@H](CO)[C@H]2O3)c1 | / | / | / | 2.8 | /
COCC(=O)Nc1c(C(=O)Nc2ccccc2OC)oc2ccccc12 | 83.5* | 23.0 | 2.1 | 2.4 | /
Cc1ccc2c(C(=O)CSc3ccccc3)c(C)[nH]c2c1 | 57.7* | 26.5 | 4.1 | / | /
CSCC[C@@H](C(=O)O)N1Cc2ccccc2C1=O | 0.5 | 2.2 | 1.9 | 3.2 | 0.2
COc1cccc(NC(=O)c2c(C)nn(-c3ccccc3)c2Cl)c1 | / | / | 0.8 | 50.0* | 14.8
CC(=NCc1cccnc1)C1=C(O)c2ccccc2C1=O | 74.4* | 7.4 | 2.4 | 5.3 | 1.9
Cc1ccc2sc(NNC(=O)c3cc(=O)c4ccccc4o3)nc2c1C | 76.0* | 3.8 | 1.5 | 19.4 | 5.2
COCCOC(=O)N/C=C\c1nc2ccccc2c(=O)[nH]1 | 55.0* | -4.2 | 1.6 | / | /
COc1ccc(NC(=O)Nc2ccc3c(c2)CC(=O)N([C@@H](C)CO)C[C@@H](C)[C@@H](CN(C)S(=O)(=O)c2ccc(OC)cc2)O3)cc1 | / | / | / | 7.9 | /
CCCc1nn(C)c(C(=O)Nc2ccc(C(C)(C)C)cc2)c1Cl | 21.5 | 4.9 | 2.5 | / | /
Cc1ccsc1C=Nc1ccc(O)cc1 | 0.3 | -9.9 | 0.9 | -0.7 | /
CCC(=O)Nc1nc2c(s1)COc1ccccc1-2 | 34.9 | 1.3 | 1.3 | 9.6 | 1.5
COc1cccc(CNC(=O)c2ccc3c(c2)N(C)CCS3)c1OC | 55.5* | -1.1 | 0.6 | 5.6 | 0.1
C[C@H](CO)N1C[C@H](C)[C@H](CN(C)S(=O)(=O)c2ccc(F)cc2)Oc2ccc(NC(=O)CCCN(C)C)cc2C1=O | / | / | / | -1.5 | /
Cc1ccc(NS(=O)(=O)c2ccc(N/N=C/c3ccncc3)c([N+](=O)[O-])c2)c(C)c1 | 48.2* | 8.7 | 2.9 | / | /
